Measurements published in paper PMC4336329 (PLoS ONE, 2015).
The campaign covered roughly 310,000 compounds. About 14,000 (4.5%) showed an effect of 50% or more. Effects have a minus sign here. This excerpt belongs to a sample that is enriched for strong results.

target: human ether-à-go-go-related gene (hERG) potassium channel (human, UniProt Q12809); experiment: primary screen, population patch clamp on CHO cells stably expressing hERG; higher = less effect of the substance
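Further: peak tail current of the secondary pulse compared with the same well before compound.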

human ether-à-go-go-related gene (hERG) potassium channel, sequence (Q12809 whole entry, looked up): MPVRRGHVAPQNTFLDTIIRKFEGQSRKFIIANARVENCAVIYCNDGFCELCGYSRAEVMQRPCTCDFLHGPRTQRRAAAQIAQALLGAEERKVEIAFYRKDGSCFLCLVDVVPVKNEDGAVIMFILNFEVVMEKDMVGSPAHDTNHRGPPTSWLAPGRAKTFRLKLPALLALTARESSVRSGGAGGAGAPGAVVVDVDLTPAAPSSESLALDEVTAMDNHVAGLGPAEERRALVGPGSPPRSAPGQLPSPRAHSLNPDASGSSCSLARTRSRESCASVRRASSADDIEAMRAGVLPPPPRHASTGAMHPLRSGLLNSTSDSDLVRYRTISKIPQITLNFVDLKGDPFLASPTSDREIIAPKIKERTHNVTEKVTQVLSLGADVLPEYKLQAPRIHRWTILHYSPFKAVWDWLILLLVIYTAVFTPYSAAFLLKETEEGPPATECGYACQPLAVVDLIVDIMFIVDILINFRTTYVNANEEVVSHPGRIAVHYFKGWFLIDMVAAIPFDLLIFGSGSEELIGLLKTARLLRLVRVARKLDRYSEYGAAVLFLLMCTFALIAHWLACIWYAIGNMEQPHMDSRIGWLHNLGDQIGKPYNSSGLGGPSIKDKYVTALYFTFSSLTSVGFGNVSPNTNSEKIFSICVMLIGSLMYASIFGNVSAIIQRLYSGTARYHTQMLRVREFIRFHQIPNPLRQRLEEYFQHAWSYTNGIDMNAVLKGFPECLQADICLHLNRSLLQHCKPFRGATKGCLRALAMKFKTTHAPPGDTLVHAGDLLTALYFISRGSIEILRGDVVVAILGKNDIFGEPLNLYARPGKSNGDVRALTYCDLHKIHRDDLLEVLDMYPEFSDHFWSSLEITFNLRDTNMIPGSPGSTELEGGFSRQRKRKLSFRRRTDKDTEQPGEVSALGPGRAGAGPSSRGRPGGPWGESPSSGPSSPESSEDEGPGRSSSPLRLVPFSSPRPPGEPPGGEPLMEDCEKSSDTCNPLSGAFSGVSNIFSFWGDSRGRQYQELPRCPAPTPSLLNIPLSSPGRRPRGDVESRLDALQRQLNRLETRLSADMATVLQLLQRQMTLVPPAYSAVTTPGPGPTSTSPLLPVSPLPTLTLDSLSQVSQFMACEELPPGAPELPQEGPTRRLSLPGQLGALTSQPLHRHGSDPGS

SMILES | hERG current change (%, negative = inhibition) at 10uM [%]
COc1ccccc1CN1CC(C(=O)NCCN(C)CCc2ccccc2)CCC1=O (stereo not shown) | -65.7
COc1cc2nc(CN3CCN(S(=O)(=O)c4ccc(C)c(C)c4)CC3)[nH]c(=O)c2cc1OC | -16.8
Cc1cccnc1NC(=O)CN1C(=O)NC(C)(c2ccc3ccccc3c2)C1=O (stereo not shown) | -14
Cn1c(=O)c2cn(Cc3ccc(Cl)cc3)cc2n(C)c1=O | -1.75
COc1ccc2cc(C(=O)C3CCCN(C(=O)/C=C/c4ccccn4)C3)ccc2c1 (stereo not shown) | -18.3
CCN(Cc1cccs1)C(=O)c1cccc(S(=O)(=O)N2CCN(C)CC2)c1 | -14.1
COc1ccc(OC)c(S(=O)(=O)Oc2ccc(N)c3ccccc23)c1 | 7.83
COc1ccc(-c2ccc(SCC(=O)N3c4ccccc4CC3C)nn2)cc1OC (stereo not shown) | -4.75
O=C(O)c1cccc(S(=O)(=O)N2CC=C(c3ccccc3)CC2)c1 | -4.64
O=C(COC(=O)CCNS(=O)(=O)c1cccc(C(F)(F)F)c1)NC(=O)NC1CCCCC1 | -14.4
CCOC(=O)N1CCN(CC(O)COc2ccc(-c3ccccc3)cc2)CC1.Cl (stereo not shown) | -60.3
O=C(NC(=S)Nc1ccc(CN2CCOCC2)cc1)c1ccc([N+](=O)[O-])cc1 | -13
CNC(=O)c1c(NC(=O)c2ccc(S(=O)(=O)N3CCCCC3)cc2)sc2c1CCN(C(C)C)C2 | -65.8
COC(=O)c1ccccc1NS(=O)(=O)c1ccc2[nH]c(=O)[nH]c2c1 | 16.4
COc1ccc(Oc2nccc(OC)c2C#N)cc1 | -0.188
COc1cc(C(=O)NCC(c2ccco2)N2CCCC2)ccc1OCc1ccccc1 (stereo not shown) | -40.5
O=C(CN1C(=O)C2C3C=CC(C3)C2C1=O)NC1CCCc2ccccc21 (stereo not shown) | -2.95
CCN(CC)S(=O)(=O)c1ccc(N2CCOCC2)c(NC(=O)COc2ccccc2C)c1 | 8.22
COc1ccc(/C=N\N=C(N)N)cc1.O=[N+]([O-])O | -1.01
O=[N+]([O-])c1ccc(NC(=S)N2CCN(c3ccccc3)CC2)cc1 | -11.4
CCN1CCN(CCNC(=O)c2ccc(/C=C3/Sc4ccccc4N(Cc4cccc(C)c4)C3=O)cc2)CC1 | -22
O=c1[nH]c(CN2CCN(S(=O)(=O)c3ccc4ccccc4c3)CC2)nc2ccccc12 | 2.03
CCC1CCCCN1Cc1ccc(CNC(=O)CCc2nnc3ccc(N4CCCCC4)nn23)o1 (stereo not shown) | 18.2
CCOc1ccc(NC(=O)C(CC(=O)O)Cc2ccc(Br)cc2)cc1 (stereo not shown) | 11.1
COc1ccc(/C=N/n2c(-c3cc(C)[nH]n3)n[nH]c2=S)cc1OC | 18.6
O=C(COC(=O)COc1ccccc1[N+](=O)[O-])Nc1cccc(Br)c1 | 9.05
O=C(CCN1CCN(c2ccccc2)CC1)Nc1ccc(Cl)cc1 | -17.9
COc1cccc(OCC(O)CN2CCN(c3ccccn3)CC2)c1.Cl (stereo not shown) | -12.7

SMILES | hERG current change (%, negative = inhibition) at 10uM [%]
COCCn1c(=O)c2c(nc3n2CC(C)CN3Cc2ccccc2)n(C)c1=O (stereo not shown) | -47.6
CCCN1C=CC(=CC=C(C#N)C#N)C=C1 | -3.42
Cc1c(NC(=O)CSc2nnnn2-c2ccc(C(=O)O)cc2)c(=O)n(-c2ccccc2)n1C | 20.8
S=c1[nH]nc(COc2ccccc2)n1/N=C/c1ccncc1 | 7.06
CCOC(=O)c1c(P(=O)(N2CCOCC2)N2CCOCC2)noc1N | -0.372
Cc1cc(S(=O)(=O)N2CCOCC2)c(C)s1 | 9.26
CN(C)CCCN1c2ccccc2Sc2ccccc21.Cl | -28.1
Cc1cc(C(=O)CSc2nn3c(=O)c(C(C)(C)C)nnc3s2)c(C)n1C | 9.61
CCN(CC)CCNCc1ccc(Br)cc1OCC(=O)NCc1ccccc1.Cl | -67.2
COc1ccc(N2CCN(C(=O)CSc3ccccc3N)CC2)cc1 | 3.07
Cl.OC(CNC1CCCC1)COc1ccc(-c2ccccc2)cc1 (stereo not shown) | -51.8
CCN(CC)CCN1C(=O)C(=O)/C(=C(/O)c2c(C)[nH]c(C(=O)OC)c2C)C1c1ccccc1OC (stereo not shown) | 20.8
COc1ccc(/C=C/C(=O)N(C)C2CCS(=O)(=O)C2)cc1OC (stereo not shown) | 2.01
CC1CN(c2nc3c(c(=O)n(Cc4ccc(Cl)cc4)c(=O)n3C)n2C)CC(C)O1 (stereo not shown) | -31.2
Clc1ccc(CO/N=C/c2cccs2)cc1 | 12.4
CCN(CC)C(=O)N1CCN(c2c([N+](=O)[O-])c(=O)oc3ccccc23)CC1 | -25.7
CCCCCn1c(=O)[nH]c2cc(C(=O)Nc3ccc(OC)cc3)ccc2c1=O | 14.9
CC[N+](CC)(CC)CC(=O)Nc1ccc(SC(F)F)cc1.[Cl-] | -3.41
S=C(Nc1ccccc1Cl)N(CCCN1CCOCC1)Cc1ccco1 | 0.554
CC(=O)Nc1ccc(-c2csc(Nc3ccc(S(N)(=O)=O)cc3)n2)cc1 | -1.99
Cc1ccc(NC(=O)CCNC(=O)c2ccc([N+](=O)[O-])cc2)cc1S(=O)(=O)N(C)C | -66.9
Cc1cc(O)c2c(C)c(CC(=O)N3CCN(C(=O)C4COc5ccccc5O4)CC3)c(=O)oc2c1 (stereo not shown) | -28
O=C(CCC1N=C2c3ccccc3N=C(SCc3cccc(Cl)c3)N2C1=O)NCc1ccco1 (stereo not shown) | -42.2
O=C(CN(C(=O)c1csnn1)c1cccc2c1CCCC2)NCc1ccc(F)cc1 | -57.7
Cc1ccsc1C(=O)C1CCCN(Cc2cnc(N(C)C)s2)C1 (stereo not shown) | -9.23
Cc1ccc(NC(=O)c2cc([N+](=O)[O-])ccc2N2CCOCC2)cc1S(=O)(=O)N(C)C | -52.8
CC1Cc2ccccc2N1C(=S)NC(=O)c1ccc(Cl)cc1Cl (stereo not shown) | 4.89
